Experimental data: the supplement of paper PMC9262897, “Low-cost anti-mycobacterial drug discovery using engineered E. coli” (Nature Communications, 2022)
Where a name gives a salt, the structure may show the parent alone. ± gives the standard deviation of the averaged measurements.

How the values were obtained:
Assay in all cases: growth (OD600 after 10 h); higher = more growth (less inhibition)
[1] = test system: E. coli TESEC Alr+ wild-type control; details: compound 0.1 mM; raw OD600 reference: median of DMSO wells 0.241, cell-free background 0.041
Method: (§1)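 TESEC Mtb Alr E. coli, or the Alr+ wild-type control, in 384-well plates with Prestwick library compounds at 0.1 mM and 1% DMSO, across arabinose induction levels of 1E3 to 1E7 nM. Growth is read as OD600 after 10 h at 37 °C in triplicate biological replicates.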

E. coli TESEC Mtb Alr [2] = details: compound 0.1 mM
Method: as §1

E. coli TESEC Mtb Asd = details: compound 0.1 mM
Method: (§2)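 TESEC E. coli strains in which the native enzyme is deleted and replaced by arabinose-inducible Mtb Asd, DapB, CysH or TrpD, each grown in its selective medium. Strains were screened against the Prestwick library at 0.1 mM and 1% DMSO in 384-well format at low and high arabinose induction. Growth is read as OD600 after 10 h in triplicate.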

E. coli TESEC Mtb DapB = details: compound 0.1 mM
Method: as §2

[3] = test system: E. coli TESEC Alr+ wild-type control; details: compound 0.1 mM; raw OD600 reference: median of DMSO wells 0.49, cell-free background 0.052
Method: (§3)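 TESEC Mtb Alr E. coli (ΔaraC ΔtolC ΔentC Δalr ΔdadX, arabinose-inducible Mtb Alr) or the Alr+ wild-type control strain, grown in defined M9-fructose medium without D-alanine in 96-well plates with Prestwick library compounds at 0.1 mM and 1% DMSO. Low Alr induction is 0.1 µM arabinose and high induction is 10 mM arabinose.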

E. coli TESEC Mtb Alr [4] = details: compound 0.1 mM; remark: listed apart in the source
Method: as §3

[5] = arabinose 1000 nM, raw OD600 reference: median of DMSO wells 0.294, cell-free background 0.041
[6] = arabinose 10000 nM, raw OD600 reference: median of DMSO wells 0.264, cell-free background 0.041
[7] = arabinose 100000 nM, raw OD600 reference: median of DMSO wells 0.201, cell-free background 0.041
[8] = arabinose 1000000 nM, raw OD600 reference: median of DMSO wells 0.193, cell-free background 0.041
[9] = arabinose 10000000 nM, raw OD600 reference: median of DMSO wells 0.146, cell-free background 0.041
[10] = arabinose induction (level): High, raw OD600 reference: median of DMSO wells 0.331, cell-free background 0.041
[11] = arabinose induction (level): Low, raw OD600 reference: median of DMSO wells 0.417, cell-free background 0.041
[12] = arabinose induction (level): High, raw OD600 reference: median of DMSO wells […], cell-free background 0.041
[13] = arabinose induction (level): Low, raw OD600 reference: median of DMSO wells 0.227, cell-free background 0.041
[14] = arabinose 100 nM, raw OD600 reference: median of DMSO wells 0.413, cell-free background 0.052
[15] = arabinose 10000000 nM, raw OD600 reference: median of DMSO wells […], cell-free background 0.052

SMILES	growth [1]	growth (E. coli TESEC Mtb Alr [2]; [5])	growth (E. coli TESEC Mtb Alr [2]; [6])	growth (E. coli TESEC Mtb Alr [2]; [7])	growth (E. coli TESEC Mtb Alr [2]; [8])	growth (E. coli TESEC Mtb Alr [2]; [9])	growth (E. coli TESEC Mtb Asd; [10])	growth (E. coli TESEC Mtb Asd; [11])	growth (E. coli TESEC Mtb DapB; [12])	growth (E. coli TESEC Mtb DapB; [13])	growth [3]	growth (E. coli TESEC Mtb Alr [4]; [14])	growth (E. coli TESEC Mtb Alr [4]; [15])
CC(C)Cn1cnc2c(N)nc3ccccc3c21 [Imiquimod]	0.224 ± 0.017	0.282 ± 0.0092	0.282 ± 0.01	0.165 ± 0.012	0.178 ± 0.014	0.158 ± 0.01	0.209 ± 0.026	0.392 ± 0.024	0.21 ± 0.011	0.261 ± 0.045	0.574 ± 0.048	0.411 ± 0.0054	0.301 ± 0.015
CC(C)NCC(O)COc1ccc(CCOCC2CC2)cc1 (stereo unspecified) [Betaxolol hydrochloride]	0.222 ± 0.0081	0.301 ± 0.0039	0.26 ± 0.0051	0.232 ± 0.034	0.179 ± 0.014	0.161 ± 0.0056	0.264 ± 0.049	0.359 ± 0.069	0.235 ± 0.026	0.246 ± 0.011	0.562 ± 0.028	0.404 ± 0.011	0.341 ± 0.014
N#Cc1cc(NC(=O)C(=O)O)c(Cl)c(NC(=O)C(=O)O)c1 [Lodoxamide]	0.264 ± 0.0031	0.315 ± 0.006	0.2862 ± 0.0018	0.173 ± 0.0062	0.205 ± 0.013	0.134 ± 0.0054	0.228 ± 0.029	0.366 ± 0.035	0.222 ± 0.018	0.235 ± 0.03	0.579 ± 0.069	0.404 ± 0.014	0.348 ± 0.024
C=CC(N)CCC(=O)O (stereo unspecified) [Vigabatrin]	0.239 ± 0.005	0.279 ± 0.014	0.278 ± 0.0034	0.213 ± 0.013	0.191 ± 0.0036	0.148 ± 0.0044	0.313 ± 0.06	0.389 ± 0.089	0.174 ± 0.0095	0.192 ± 0.014	0.586 ± 0.13	0.411 ± 0.014	0.361 ± 0.046
O=C(CCNNC(=O)c1ccncc1)NCc1ccccc1 [Nialamide]	0.237 ± 0.0061	0.28 ± 0.01	0.276 ± 0.0091	0.193 ± 0.018	0.208 ± 0.0031	0.144 ± 0.0023	0.237 ± 0.041	0.346 ± 0.062	0.217 ± 0.034	0.249 ± 0.014	0.516 ± 0.07	0.431 ± 0.0058	0.337 ± 0.023
OC(CCCN1CCCCC1)(c1ccccc1)c1ccccc1 [Diphenidol hydrochloride]	0.227 ± 0.0039	0.278 ± 0.0057	0.257 ± 0.0075	0.2 ± 0.02	0.162 ± 0.0026	0.137 ± 0.0047	0.262 ± 0.012	0.488 ± 0.018	0.182 ± 0.018	0.221 ± 0.054	0.48 ± 0.034	0.407 ± 0.008	0.345 ± 0.0049
CC1=C(CC(=O)O)c2cc(F)ccc2/C1=C\c1ccc([S+](C)[O-])cc1 (stereo unspecified) [Sulindac]	0.166 ± 0.0055	0.206 ± 0.0077	0.181 ± 0.0019	0.125 ± 0.0091	0.0898 ± 0.0021	0.103 ± 0.0038	0.151 ± 0.018	0.243 ± 0.012	0.151 ± 0.013	0.196 ± 0.054	0.364 ± 0.036	0.364 ± 0.063	0.11 ± 0.01
